# Laboratory results from the supplement of paper PMC8728848.
# This is one part of a sample in which the strongest signals are shown more often than they occur.
# B1: BIp1-His (Cryptococcus neoformans) (protein)
# chain: MFTKIFVALFAATAVLSAPVESAEKRITHTGRATFYSPSVGIGACGWQNTDEELVVALNAPQYALNADHNCGQSVRITNEQNGNQEIAKVVDLCPGCNDGDLDMSPALFGALNNNDFDQGVFPISWNFLPRDDTSSSN
# Assays:
# Experiment in all cases: glycan array binding signal (z-score within array); higher = stronger binding
# Conditions in all cases: glycan notation: IUPAC condensed, linker removed
# [1] = biological target: GlcNAc(b1-3)Gal(b1-4)GlcNAc(b1-3)Gal(b1-4)GlcNAc(b1-3)Gal(b1-4)GlcNAc(b1-3)Gal(b1-4)GlcNAc(b1-2)[GlcNAc(b1-3)Gal(b1-4)GlcNAc(b1-3)Gal(b1-4)GlcNAc(b1-3)Gal(b1-4)GlcNAc(b1-3)Gal(b1-4)GlcNAc(b1-6)]Man(a1-6)[GlcNAc(b1-3)Gal(b1-4)GlcNAc(b1-3)Gal(b1-4)GlcNAc(b1-3)Gal(b1-4)GlcNAc(b1-3)Gal(b1-4)GlcNAc(b1-2)Man(a1-3)]Man(b1-4)GlcNAc(b1-4)[Fuc(a1-6)]GlcNAc
# Outline: (§1)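 Glycan array data came from 3228 arrays in the Consortium for Functional Glycomics database, and only arrays with an available protein sequence were kept. Glycan names were put into IUPAC-condensed notation, and columns mapping to the same glycan were averaged. The binding signal is a within-array Z-score, averaged across arrays of one protein sequence run at different concentrations or buffers and across linkers. A negative Z-score can be read as non-binding.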
# [2] = biological target: GlcNAc(b1-3)[GlcNAc(b1-6)]GalNAc
# Outline: as §1
# [3] = biological target: Man(a1-2)Man(a1-3)Man
# Outline: as §1
# [4] = biological target: Man(a1-3)[Man(a1-6)]Man
# Outline: as §1
# [5] = biological target: Neu5Ac(a2-3)Gal(b1-3)GalNAc(b1-4)Gal(b1-4)Glc
# Outline: as §1
# [6] = biological target: Neu5Ac(a2-3)Gal(b1-3)GlcNAc
# Outline: as §1
# [7] = biological target: Neu5Ac(a2-3)Gal(b1-3)GlcNAc(b1-3)Gal(b1-4)GlcNAc
# Outline: as §1
# [8] = biological target: Neu5Ac(a2-3)Gal(b1-3)GlcNAc(b1-6)GalNAc
# Outline: as §1
# [9] = biological target: Neu5Ac(a2-3)Gal(b1-3)[Fuc(a1-4)]GlcNAc(b1-3)Gal(b1-3)[Fuc(a1-4)]GlcNAc
# Outline: as §1
# [10] = biological target: Neu5Ac(a2-3)Gal(b1-4)GlcNAc(b1-2)Man(a1-3)[Neu5Ac(a2-6)Gal(b1-4)GlcNAc(b1-2)Man(a1-6)]Man(b1-4)GlcNAc(b1-4)GlcNAc
# Outline: as §1
# [11] = biological target: Neu5Ac(a2-3)Gal(b1-4)GlcNAc(b1-3)Gal(b1-4)GlcNAc(b1-2)Man(a1-3)[Neu5Ac(a2-3)Gal(b1-4)GlcNAc(b1-3)Gal(b1-4)GlcNAc(b1-2)Man(a1-6)]Man(b1-4)GlcNAc(b1-4)GlcNAc
# Outline: as §1
# [12] = biological target: Neu5Ac(a2-3)Gal(b1-4)GlcNAc(b1-3)Gal(b1-4)GlcNAc(b1-3)Gal(b1-4)GlcNAc(b1-2)Man(a1-3)[Neu5Ac(a2-3)Gal(b1-4)GlcNAc(b1-3)Gal(b1-4)GlcNAc(b1-3)Gal(b1-4)GlcNAc(b1-2)Man(a1-6)]GalNAc
# Outline: as §1
# [13] = biological target: Neu5Ac(a2-3)Gal(b1-4)GlcNAc(b1-3)Gal(b1-4)GlcNAc(b1-3)[Neu5Ac(a2-3)Gal(b1-4)GlcNAc(b1-3)Gal(b1-4)GlcNAc(b1-6)]GalNAc
# Outline: as §1
# [14] = biological target: Neu5Ac(a2-3)Gal(b1-4)GlcNAc(b1-6)[Neu5Ac(a2-3)Gal(b1-3)]GalNAc
# Outline: as §1
# [15] = biological target: Neu5Ac(a2-3)Gal(b1-4)[Fuc(a1-3)]GlcNAc(b1-3)GalNAc
# Outline: as §1
# [16] = biological target: Neu5Ac(a2-3)Gal(b1-4)[Fuc(a1-3)]GlcNAc(b1-6)[Gal(b1-3)]GalNAc
# Outline: as §1
# [17] = biological target: Neu5Ac(a2-6)Gal(b1-4)GlcNAc(b1-2)Man(a1-3)Man(b1-4)GlcNAc(b1-4)GlcNAc
# Outline: as §1
# [18] = biological target: Neu5Ac(a2-6)Gal(b1-4)GlcNAc(b1-2)Man(a1-3)[Neu5Ac(a2-6)Gal(b1-4)GlcNAc(b1-2)Man(a1-6)]Man(b1-4)GlcNAc(b1-4)[Fuc(a1-6)]GlcNAc
# Outline: as §1
# [19] = biological target: Neu5Ac(a2-6)Gal(b1-4)GlcNAc(b1-2)[Neu5Ac(a2-6)Gal(b1-4)GlcNAc(b1-4)]Man(a1-3)[GlcNAc(b1-4)][Neu5Ac(a2-6)Gal(b1-4)GlcNAc(b1-2)[Neu5Ac(a2-6)Gal(b1-4)GlcNAc(b1-6)]Man(a1-6)]Man(b1-4)GlcNAc(b1-4)GlcNAc
# Outline: as §1
# [20] = biological target: Neu5Ac(a2-6)Gal(b1-4)GlcNAc(b1-3)Gal(b1-4)[Fuc(a1-3)]GlcNAc(b1-3)Gal(b1-4)[Fuc(a1-3)]GlcNAc
# Outline: as §1
# [21] = biological target: Neu5Ac(a2-8)Neu5Ac(a2-3)Gal(b1-3)GalNAc(b1-4)[Neu5Ac(a2-8)Neu5Ac(a2-3)]Gal(b1-4)Glc
# Outline: as §1
# [22] = biological target: Neu5Ac(b2-6)GalNAc
# Outline: as §1
# [23] = biological target: Neu5Gc(a2-3)Gal(b1-3)[Fuc(a1-4)]GlcNAc
# Outline: as §1
binder,measurement,setting,value
B1,glycan array binding signal (z-score),[1],0.882
same,glycan array binding signal (z-score),[2],-0.522
same,glycan array binding signal (z-score),[3],-0.136
same,glycan array binding signal (z-score),[4],0.728
same,glycan array binding signal (z-score),[5],-0.565
same,glycan array binding signal (z-score),[6],-0.217
same,glycan array binding signal (z-score),[7],0.65
same,glycan array binding signal (z-score),[8],1.86
same,glycan array binding signal (z-score),[9],-0.526
same,glycan array binding signal (z-score),[10],-0.064
same,glycan array binding signal (z-score),[11],-0.11
same,glycan array binding signal (z-score),[12],2.41
same,glycan array binding signal (z-score),[13],-0.12
same,glycan array binding signal (z-score),[14],-1.36
same,glycan array binding signal (z-score),[15],1.32
same,glycan array binding signal (z-score),[16],0.648
same,glycan array binding signal (z-score),[17],0.176
same,glycan array binding signal (z-score),[18],0.617
same,glycan array binding signal (z-score),[19],-0.066
same,glycan array binding signal (z-score),[20],-0.059
same,glycan array binding signal (z-score),[21],1.77
same,glycan array binding signal (z-score),[22],-0.971
same,glycan array binding signal (z-score),[23],-0.455
